Screens: PubChem BioAssay, National Center for Advancing Translational Sciences (NCATS)
Only some compounds are listed: those with a hit (about 21% of all), similar ones and a draw of the others.
Cycloheximide cs: affects cycloheximide protein synthesis inhibition readout, counter-screen; AID 2314; cell reporter, cycloheximide protein synthesis inhibition counterscreen; max response, %; hit rate 12% among 300,000; in the data active = max response mostly above about 13%, no sharp cut-off; inactive = mostly below about 14%; also: read at 38.3 µM for the half of the compounds with a filed dose; 0% is about no effect
Pf growth 96h: P. falciparum growth inhibition at 96 hour, primary screen for plastid delayed-death inhibitors; P. falciparum luciferase reporter growth, 96 h; Potency, µM (doses to about 28.7 µM), inactives show top-dose activity change, negative = inhibition, most hits filed as inhibitors; hit rate 6.9% among 320,000; AID 504834; also: potency is read from the fitted curve at half-maximal effect; % is scaled to controls: 0 for no effect and ±100 for the full control effect
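P. falciparum expressing integrated firefly luciferase, in erythrocytes at 2% hematocrit, 0.05% parasitemia, incubated with compounds 96 h at 37 C, 5% CO2. Growth inhibition read as loss of luminescence; two-generation exposure targets delayed-death apicoplast inhibitors.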
Shiga toxin inh: Shiga toxin inhibition | Vero cells, Shiga toxin protein synthesis inhibition reporter | inhibition, % at 38.7 µM | hit rate 9.2% among 290,000 | AID 2315; in the data active = inhibition mostly above about 28%, no sharp cut-off; inactive = mostly below about 43%; also: 0% is about no effect
SARS PLP yeast: SARS-CoV PLP inhibition in yeast; S. cerevisiae expressing SARS-CoV PLpro, growth rescue; Potency, µM (doses to about 32.9 µM), for inactives: at the highest dose activity, positive = growth rescue, most hits filed as activators; hit rate 0.19% among 330,000; calls by dose curve; also: potency is read from the fitted curve at half-maximal effect; 0% is about no effect; nearly all actives have a fitted effect of over 55% in size
NS1 inh: influenza NS1 inhibition; Potency, µM (highest dose often 46.1 µM), inactives show at the top dose activity, positive = more growth; hit rate 0.4% among 270,000; AID 2326; calls by dose curve; also: potency is read from the fitted curve at half-maximal effect; actives are rising curves; nearly all actives have a fitted effect of over 50% in size
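Compounds were scored for reversing the slow growth caused by influenza A NS1 in S. cerevisiae, measured by optical density at 600 nm. Assay medium contained 2% galactose at pH 6.0; NS1-free yeast of the same strain were the positive control.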
Pf growth 48h: inhibits P. falciparum growth in the first generation, 48 h. P. falciparum luciferase growth in erythrocytes, 48 h. Potency, µM (titrated, usually from 28.7 µM), for inactives: at the top dose activity change, negative = inhibition, actives largely listed as inhibitors. hit rate 5.9% among 310,000. AID 504832; also: potency is read from the fitted curve at half-maximal effect; % is scaled to controls: 0 for no effect and ±100 for the full control effect
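Luciferase-expressing parasites in RBCs, 2% Hct / 0.1% parasitemia final; RPMI 1640 + 0.5% Albumax; 37 C, 5% CO2, one generation; luminescence read-out, lower signal = inhibition.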
* marks the source's active call; other numbers are inactive results; i = inactive; ? = inconclusive; . = not tested or not shown; [ ] = dose if it differs, or a comment. Unless noted, calls follow the shape of the dose curve; as a rule, active = well fitted inhibition curve with a large enough effect; inconclusive = small, poorly fitted or top-dose-only effect, or another doubt; inactive = no such curve, though single readings can be large or run the other way.

SMILES	Cycloheximide cs	Pf growth 96h	Shiga toxin inh	SARS PLP yeast	NS1 inh	Pf growth 48h
CC(C)(C)C(=O)NC(=S)Nc1cc(C(F)(F)F)ccc1N1CCOCC1	-6.0	?	-6.7	21.9%	4.4%	.
Cc1ccc(-n2c(C)c(C)c3c(NCCN(C)C)ncnc32)cc1	0.2	3.2%	3.7	1.5%	3.4%	-0.2%[0.00184 µM]
CCCCCn1c(CCC(=O)Oc2ccccc2OC)nc2c1c(=O)[nH]c(=O)n2CCCC	-2.4	13.1µM*	-17.8	10.8%	10.2%	.
CC1(C(=O)O)CCC(C(=O)Nc2cccc(F)c2)C1(C)C (stereo not given)	1.0	-25.9%	-13.5	2.7%	-4.1%	-0.4%
COc1ccccc1CNC(=O)c1oc2ccccc2c1C	-3.3	?	-30.6	-4.6%	-16.8%	?
CCOc1ccc(S(=O)(=O)N2CCC(C(=O)N3CCOCC3)CC2)cc1Cl	-5.5	9.1%	-2.2	-1.4%	2.2%	-3.8%
Cc1csc(NC(=O)CSCC(=O)Nc2ccccc2)n1	-2.5	.	-3.7	7.3%	2.4%	15.3%
C/C(=N\NC(=O)CN(c1ccccc1)S(=O)(=O)c1ccccc1[N+](=O)[O-])C(C)(C)C	-2.3	11.7µM*	-12.2	-7.7%	16.0%	?
CN(C)/C=N/C1=C(C#N)C(c2cccs2)c2ccc3ccccc3c2O1 (stereo not given)	46.6*	-107.9%	66.3*	-2.0%	3.8%	-1.2%
Cc1cc(OC(C)C(=O)NCC2CCCO2)cc(C)c1Cl (stereo not given)	-2.0	5.22µM*	-1.3	1.5%	-18.5%	3.9%
CCCOc1nc2c(c(=O)n(C)c(=O)n2C)n1Cc1cccc2ccccc12	-5.0	.	-1.1	-0.5%	-121.6%	13.1µM*
Cc1ccc(NC(=O)CSCC(=O)Nc2cc(Cl)ccc2N2CCN(C)CC2)cc1	.	?	.	-0.7%	.	13.1µM*
CC(=O)c1ccc(NC(=O)c2sc3nc(C)c(C)c(C)c3c2N)cc1	53.8*	-20.8%	114.9*	-2.1%	17.3%	119.2%
Cc1cccc(-c2ccc(C=Nc3c(C)n(C)n(-c4ccccc4)c3=O)o2)c1	28.1*	-21.3%	35.1	10.7%	-33.2%	-3.3%
CCc1c(C)c2c(C)nn(-c3ccccc3)c2oc1=O	-1.6	-0.4%	14.3	-28.3%	-27.1%	8.1%
CS(=O)(=O)Nc1ccc(S(=O)(=O)N2CCCCCC2)cc1	-8.1	?	-3.4	-3.7%	-6.4%	13.6%
Oc1c(Cl)cc(Cl)cc1C=Nc1ccc2c(c1)OCCO2	68.2*	54.7%	116.7*	-20.4%	-15.6%	5.3%
c1ccc(-c2nnc(-c3ccccc3)nn2)cc1	50.6*	?	91.1*	-1.3%	-2.7%	?
O=C1C(=C(c2ccccc2)c2ccccc2)Nc2ccccc21	4.4	.	3.3	-16.6%	-6.0%	?
Cc1cc(C(=O)COC(=O)c2n[nH]c3ccccc23)c(C)n1CC1CCCO1 (stereo not given)	37.7*	i	44.4	-8.6%	19.0%	334.9%
COCC(=O)Nc1cc(C(=O)Nc2ccccc2C)ccc1Cl	7.9	34.0%	88.6	-3.4%	-14.6%	1.2%
CC(OC(=O)c1ccc(OCC2CCCO2)cc1)C(=O)N(C)Cc1ccccc1 (stereo not given)	.	4.65µM*	.	-3.7%	.	3.29µM*
Cc1cc(C)nc(NC(=O)c2cc3ccccc3o2)n1	4.0	15.0%	39.2	1.3%	-20.3%	30.9%
COc1ccccc1-n1c(SCC(=O)Nc2cccc(C)c2)nc2c(c1=O)SCC2	-3.6	10.4µM*	-6.4	5.5%	12.5%	.
CSCC[C@H](NC(=O)[C@H]1N2C(=O)c3ccccc3C2SC1(C)C)C(=O)NCc1ccncc1 (stereo not given in full)	1.1	?	-4.2	-3.0%	0.7%	?
SMILES	Cycloheximide cs	Pf growth 96h	Shiga toxin inh	SARS PLP yeast	NS1 inh	Pf growth 48h
C[N+](C)(C)CCN[N@@+]1(C)CCCc2ccccc21	.	.	.	.	2.6%	.
O=C(Nc1cc(Cl)ccc1N1CCCC1)C1=NN(c2ccccc2)C(=O)CC1	1.4	9.28µM*	-5.3	-0.5%	6.5%	-10.2%
CCCCOc1ccc(-c2cnc3ccccc3n2)cc1	45.3*	?	59.9*	9.0%	-3.4%	204.5%
Cc1nn(-c2ccccc2)c(N2CCCC2)c1/C=N/NC(=S)Nc1ccccc1C(F)(F)F	-2.7	4.65µM*	7.0	-22.3%	12.1%	?
CC(=O)Nc1cccc(-c2cn3ccccc3n2)c1	39.1	13.1µM*	39.5	-0.9%	-2.7%	81.6%
O=C(Nc1ccc(N2CCN(c3ccc(C(F)(F)F)cn3)CC2)nc1)c1cccs1	4.0	?	4.8	-0.6%	2.6%	?
O=C(NCc1ccco1)c1cc(-c2ccccc2)nc2ccccc12	23.7*	120.7%	53.1	-11.9%	-57.6%	?
CC12CCC(=O)N1C(C(=O)OCC(=O)Nc1ccc(Cl)c(Cl)c1)CS2 (stereo not given)	5.3	37.2%	-3.3	-0.3%	.	8.3%
